Measured values taken from PubChem BioAssay (NCATS).
Records with an inconclusive call do not appear. Active and inactive are the calls of the source. Calls come from the whole dose curve; as a rule, active = well fitted inhibition curve with a large enough effect; inconclusive = small, poorly fitted or top-dose-only effect; inactive = no such curve, though single readings can be large or run the other way.

Experiment: P-glycoprotein substrates identified in KB-3-1 adenocarcinoma cell line, qHTS therapeutic library screen (AID 1346986); note: nearly all actives have a fitted effect of over 60% in size
Details: KB-3-1 parental cells viability, CellTiter-Glo, 72 h; at 44.5 µM (top of the series) unless noted
Protocol: The ATP-binding cassette transporters P-glycoprotein (P-gp) is known to limit brain penetration of many chemotherapy drugs. […] We used the CellTiter-Glo viability assay to test library compounds against the parental KB-3-1 human cervical adenocarcinoma cell line and the colchicine-selected sub-line KB-8-5-11 that over-expresses P-gp. KB-8-5-11 cells were also tested in the presence of a P-gp inhibitor (tariquidar) to assess reversability of transporter-mediated resistance. Of the tested compounds, a total of 90 P-gp substrates were identified including 55 newly identified P-gp substrates. Substrates were confirmed using an orthogonal killing assay against HEK-293 cells transfected with P-gp. As exemplars, we confirmed that AT7159 (cyclin-dependent kinase inhibitor); AT9283, (Janus kinase 2/3 inhibitor); ispinesib (kinesin spindle protein inhibitor); gedatolisib (PKI-587, phosphoinositide 3-kinase/mammalian target of rampamycin inhibitor); GSK-690693 (AKT inhibitor); and KW-2478 (heat shock protein 90 inhibitor) were substrates , and direct ATPase stimulation was assessed. ABCG2 was also found to confer high levels of resistance to AT9283, GSK-690693 and gedatolisib, while ispinesib, AT7519 and KW-2478 were weaker substrates.
The HeLa derivative cell line, KB-3-1, and its colchicine-selected, P-gp-overexpressing subline, KB-8-5-11 were maintained in DMEM with 10% FCS and Pen/Strep with glutamine at 37 degree C in 5% CO2. For KB-8-5-11 cells, colchicine was added to the medium at a concentration of 100 ng/mL. HEK-293 cells transfected with empty vector (pcDNA) or vector containing human ABCB1 (MDR-19) or ABCG2 (R-5) have been described previously (Robey, Lin, Qiu, Chan & Bates, 2011) and were maintained in EMEM supplemented with 10% FCS, Pen/Strep and glutamine with 2 mg/ml G418 to select for the expression of the transporter. Cultures were confirmed to be free of mycoplasma infection using the MycoAlert Mycoplasma Detection Kit (Lonza, Walkersville, MD). For the screen, assay medium was identical to culture medium except for KB-8-5-11 where colchicine was excluded from the medium.
All cell lines were plated into 1536-well plates at 500 cells/well in 5 uL media. Compounds were then pinned in dose-response using a 1536-head pin tool (Kalypsis, San Diego, CA) and plates were incubated at 37 degree C in 5% CO2 for an additional 72 h. CellTiter-Glo reagent (Promega) was dispensed into the wells, incubated for 5 min and luminescence was read on a ViewLux instrument (Perkin-Elmer). Cytotoxic compounds were defined as those that yielded a curve class of -1.1, -1.2, -2.1, -2.2, -2.3, or -2.4, a maximum response of >50% and an AC50 of < 10 uM. Cherry-picked hits from screening analysis were tested with both the KB pair of cell lines, and the pcDNA (empty vector control) and MDR-19 (P-gp overexpressing) pair were tested, in the absence and presence of tariquidar.

SMILES | outcome
C[C@@H]1C[C@H]2[C@@H]3C[C@H](F)C4=CC(=O)C=C[C@]4(C)[C@@]3(F)[C@@H](O)C[C@]2(C)[C@@]1(O)C(=O)CO | inactive
COc1ccc2[nH]c(S(=O)Cc3ncc(C)c(OC)c3C)nc2n1 (configuration not stated) | inactive
CN1CCC[C@@H]1Cc1c[nH]c2ccc(CCS(=O)(=O)c3ccccc3)cc12 | inactive
O=c1[nH]cnc2c1ncn2[C@@H]1O[C@H](CO)[C@@H](O)[C@H]1O | inactive
CNC(=O)Oc1ccc2c(c1)[C@]1(C)CCN(C)[C@@H]1N2C | inactive
Cc1cc(C(C#N)c2ccc(Cl)cc2)c(Cl)cc1NC(=O)c1cc(I)cc(I)c1O (configuration not stated) | inactive
CCCCN1CCCC[C@H]1C(=O)Nc1c(C)cccc1C | inactive
C[C@@H]1CN(c2c(F)c(F)c3c(=O)c(C(=O)O)cn(C4CC4)c3c2F)C[C@H](C)N1 | inactive [at 9.29 µM]
CC(C(O)c1ccc(O)cc1)N1CCC(Cc2ccccc2)CC1 (configuration not stated) | inactive [at 17.4 µM]
COc1ccc(Cl)cc1C(=O)NCCc1ccc(S(=O)(=O)NC(=O)NC2CCCCC2)cc1 | inactive
Nc1ccc(S(=O)(=O)Nc2nccs2)cc1 | inactive
CCN(CC)CCNC(=O)c1cc(Cl)c(N)cc1OC | inactive
